Measured values: PubChem BioAssay (NCI)
This is part of a sample that, as a whole, favours compounds with a hit. Of some 83,000 tested, about 20% had one in any assay.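 Cells were grown in 96-well plates and exposed to the test compound at a single concentration for 48 hours; results are reported as percent growth, with values below 10 considered active.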 Active and inactive are the calls of the source.

Tests used:
Test in all cases: NCI-60 one-dose screen, 48 h (100 = growth as untreated, 0 = no growth, -100 = all killed)
[1] = test system: BT-549 breast; details: 10 µM unless noted
[2] = test system: MDA-MB-435 melanoma; details: 10 µM unless noted
[3] = test system: SW-620 colon; details: 10 µM unless noted
[4] = test system: MCF7 breast; details: 10 µM
[5] = test system: HCT-116 colon; details: 10 µM unless noted
[6] = test system: HCC-2998 colon; details: 10 µM unless noted
[7] = test system: KM12 colon; details: 10 µM unless noted

Measured: growth

CCC(C)(C)C(=O)O[C@H]1C[C@@H](C)C=C2C=C[C@H](C)[C@H](CC[C@@H]3CC=CC(=O)O3)[C@H]21
active: [5] -5.88%
inactive: [1] 95.9% | [2] 60.3% | [3] 17.7% | [4] 36.8% | [6] 88.8% | [7] 87.5%

COc1cc(-c2c3c(c(Br)n2Cc2ccccc2)-c2nc(N)sc2CC3)cc(OC)c1OC
inactive: [1] 94.1% | [2] 35.8% | [3] 74.9% | [4] 61.4% | [5] 69.2% | [6] 96.3% | [7] 88.6%

CC(C)CCOc1ccc(-c2n[nH]c(C(F)(F)F)c2-c2cncc(C#N)c2)c(O)c1
inactive: [3] 14.3% | [6] 16.2%
active: [1] 6.56% | [2] 7.91% | [4] 2.95% | [5] 2.41% | [7] 7.94%

CC1CCCCN1CCCNC(=O)c1ccc2c(c1)sc1nc(-c3ccc(F)cc3)cn12 (centres undefined)
inactive: [1] 91% | [2] 109% | [3] 105% | [4] 99.5% | [5] 89.7% | [6] 88.7% | [7] 101%

CNCCNc1nc2ccccc2c2c(=O)c3cc(F)ccc3sc12
inactive: [1] 82.4%
active: [2] -61.1% | [3] -63.3% | [4] -44.5% | [5] 0.271% | [6] -41.8% | [7] -33.8%

O=C(/C=C/c1ccc(F)cc1)c1ccc(Nc2nc(NCCO)nc(Nc3ccc(Cl)cc3)n2)cc1
active: [4] 4.3% | [5] 8.67%
inactive: [1] 72% | [2] 74.5% | [3] 46.3% | [6] 29.9% | [7] 25.5%

Cn1nc(C(F)(F)F)c(-c2ccc(Cl)c(C(F)(F)F)c2)c1-c1ccc(OCc2ccc(Cl)cc2)cc1O
inactive: [1] 39.8% | [2] 24.7% | [3] 13.9% | [6] 13.5%
active: [4] 4.01% | [5] -0.403% | [7] 8.83%

COc1ccc(-c2nsc3c2NC(=O)CC3c2ccsc2)cc1 (centres undefined)
inactive: [1] 12.1% | [3] 28.3% | [4] 16.7% | [5] 10.8% | [6] 31.1%
active: [2] -44% | [7] 8.01%

O=C(Nc1ccc(N2CCNCC2)cn1)c1[nH]ncc1Nc1ncnc2sccc12
inactive: [1] 93.4% | [4] 20.1% | [6] 52.6% | [7] 57.3%
active: [2] -86.1% | [3] -89.2% | [5] -68.2%

Oc1ccc(-c2nc(-c3ccc4oc5ccc(-c6[nH]c(-c7ccc(O)cc7)nc6-c6ccccc6)cc5c4c3)c(-c3ccccc3)[nH]2)cc1
inactive: [1] 57.2% | [2] 43.5% | [3] 54.7% | [4] 50.7% | [5] 31.3% | [6] 62.3% | [7] 50.8%

Cn1nc(C(C)(C)C)cc1NC(=O)Cc1ccc(/C=C2\C(=O)Nc3ccccc32)cc1
inactive: [1] 35.4% | [2] 56% | [3] 76.8% | [4] 19.2% | [5] 33.6% | [6] 96.3% | [7] 21.7%

CC(=O)O[C@@H]1/C=C/C(=O)N[C@@H](C)CCC/C=C/[C@@H]2CCC[C@H]21
inactive: [1] 117% | [2] 106% | [3] 112% | [4] 98.8% | [5] 104% | [6] 98.5% | [7] 108%

COc1ccc(/C=c2\sc3n(c2=O)NC2C(N=3)N(C)C(=O)N2C)cc1 (centres undefined)
inactive: [1] 111% | [2] 89.6% | [3] 105% | [4] 94.5% | [5] 100% | [6] 108% | [7] 95.2%

Nc1nc(N)c2c(n1)NC1(C=C(O)c3ccccc31)C1=C(N2)c2ccccc2C1=O (centres undefined)
inactive: [1] 112% | [2] 125% | [3] 99.4% | [4] 97.1% | [5] 101% | [6] 109% | [7] 109%

COc1ccc(C2NCCc3c2[nH]c2ccccc32)cc1CN1CCN(c2ccc(F)cc2)CC1 (centres undefined)
inactive: [1] 69.7% | [2] 38.2% | [3] 29.6% | [4] 33.9% | [5] 41.6% | [6] 17.9% | [7] 40.4%

O=C1NC(=S)NC(=O)C1=Cc1cn(Cc2cn(Cc3cccc4ccccc34)nn2)c2ccccc12
inactive: [1] 101% | [2] 94.8% | [3] 93.4% | [4] 95.4% | [5] 106% | [6] 100% | [7] 97.2%

COc1cc(C=C2C(=O)N(C)C(=O)N(C)C2=O)cc(CN2CCCCC2)c1O
inactive: [1] 101% | [2] 103% | [3] 104% | [4] 92.5% | [5] 100% | [6] 103% | [7] 103%
